Among the data in PubChem BioAssay (NCI) are growth values, retold here.

The panel holds about 83,000 compounds, 20% with a hit somewhere; the sample as a whole holds those more often.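 Single-concentration screen, 48 h exposure, 96-well plates. Endpoint: percent growth. Below 10 = active.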 Unmarked numbers belong to inactive results. Active and inactive are the calls of the source.

Test systems include SK-MEL-2 melanoma; EKVX NSCLC; SN12C renal; UO-31 renal; TK-10 renal; ACHN renal; CAKI-1 renal; A498 renal; CCRF-CEM leukemia; MOLT-4 leukemia; SR leukemia; RPMI-8226 leukemia; OVCAR-8 ovarian; OVCAR-5 ovarian; OVCAR-4 ovarian; SK-OV-3 ovarian; IGROV1 ovarian; OVCAR-3 ovarian; HS 578T breast; NCI/ADR-RES ovarian.
Holding throughout (assay): NCI-60 one-dose screen, 48 h (100 = growth as untreated, 0 = no growth, -100 = all killed)
Common to all, as to details: 10 µM

Turning to `CC(=O)OC1C=CC(OC(C)=O)O1` (stereo not given), the growth was 88.9% in the assay with SK-MEL-2 melanoma; 99.3% in the assay with EKVX NSCLC; 89.8% with SN12C renal; 59.4% with UO-31 renal; 102% in the assay on TK-10 renal; 97.9% in the assay with ACHN renal. Also, the growth with CAKI-1 renal was 89%; in the assay with A498 renal, 81.3%; in the assay with CCRF-CEM leukemia it was 76.6%; with MOLT-4 leukemia it was 90%; in the assay with SR leukemia it was 101%; in the assay on RPMI-8226 leukemia, 92.4%. Besides, the growth in the assay with OVCAR-8 ovarian was 94.2%; in the assay on OVCAR-5 ovarian it was 101%; in the assay with OVCAR-4 ovarian it was 97.5%; in the assay with SK-OV-3 ovarian, 91.8%; with IGROV1 ovarian, 89.8%; in the assay on OVCAR-3 ovarian, 102%. Moreover, the growth in the assay on HS 578T breast was 87.4%; in the assay with NCI/ADR-RES ovarian, 99.2%.

As for `CCC(CC)n1c(C)cc(=O)n1C(CC)CC`, the growth was 111% with SK-MEL-2 melanoma; 113% in the assay on EKVX NSCLC; 105% with SN12C renal; 115% with UO-31 renal; 109% in the assay with TK-10 renal; 101% in the assay on ACHN renal. In addition, the growth in the assay on CAKI-1 renal is 97.6%; in the assay with A498 renal it was 116%; in the assay on CCRF-CEM leukemia, 107%; with MOLT-4 leukemia it was 103%; with SR leukemia it was 118%; in the assay on RPMI-8226 leukemia, 106%. The growth in the assay with OVCAR-8 ovarian was 104%; in the assay with OVCAR-5 ovarian, 99.4%; with OVCAR-4 ovarian, 107%; in the assay with SK-OV-3 ovarian, 104%; in the assay on IGROV1 ovarian, 140%; with OVCAR-3 ovarian, 113%. The figures for the growth with HS 578T breast and in the assay with NCI/ADR-RES ovarian were 110% and 107%, respectively.

With `Oc1cccc(-c2nc3sccn3c2-c2ccncn2)c1`, the growth is 83.7% in the assay on SK-MEL-2 melanoma; 92.8% in the assay with EKVX NSCLC; 92.1% in the assay on SN12C renal; 76.8% in the assay with UO-31 renal; 123% in the assay on TK-10 renal; 97.8% in the assay on ACHN renal. Besides, the growth was 69.8% with CAKI-1 renal; 119% in the assay on A498 renal; 94.1% in the assay with CCRF-CEM leukemia; 101% in the assay on MOLT-4 leukemia; 60.1% in the assay with SR leukemia; 118% in the assay with RPMI-8226 leukemia. In addition, the growth in the assay with OVCAR-8 ovarian is 102%; with OVCAR-5 ovarian it was 119%; in the assay on OVCAR-4 ovarian it was 114%; in the assay with SK-OV-3 ovarian it was 88.4%; in the assay with IGROV1 ovarian it was 91.2%; in the assay with OVCAR-3 ovarian, 114%. Also, the growth in the assay with HS 578T breast is 81.7%; with NCI/ADR-RES ovarian, 94%.

On to `O=C(CSc1nnc(-c2cccnc2SCc2ccccc2)o1)Nc1nc(Cl)cc(Cl)n1`, for which the growth is 102% in the assay on SK-MEL-2 melanoma; 103% with EKVX NSCLC; 103% in the assay on SN12C renal; 67.7% with UO-31 renal; 109% in the assay on TK-10 renal; 103% in the assay on ACHN renal. Moreover, the growth is 95.8% in the assay with CAKI-1 renal; 112% with A498 renal; 101% with CCRF-CEM leukemia; 95.7% in the assay on MOLT-4 leukemia; 101% with SR leukemia; 100% with RPMI-8226 leukemia. Moreover, the growth was 102% with OVCAR-8 ovarian; 106% in the assay on OVCAR-5 ovarian; 106% in the assay on OVCAR-4 ovarian; 110% in the assay on SK-OV-3 ovarian; 105% in the assay with IGROV1 ovarian; 106% in the assay with OVCAR-3 ovarian. For the same molecule, the growth is 97.4% in the assay with HS 578T breast and 101% with NCI/ADR-RES ovarian.

Consider `COc1ccc(C(=O)N2C=Cc3ccccc3C2C#N)cc1` (stereo not given), for which the growth was 101% in the assay with SK-MEL-2 melanoma; 99.4% with EKVX NSCLC; 89.3% in the assay on SN12C renal; 73.9% with UO-31 renal; 100% with TK-10 renal; 96.4% in the assay on ACHN renal. Moreover, the growth in the assay with CAKI-1 renal was 87.3%; in the assay with A498 renal, 91.1%; with CCRF-CEM leukemia, 92.7%; with MOLT-4 leukemia it was 83.4%; in the assay with SR leukemia, 88.8%; in the assay on RPMI-8226 leukemia it was 94.9%. Further, the growth with OVCAR-8 ovarian was 100%; with OVCAR-5 ovarian, 102%; in the assay on OVCAR-4 ovarian, 102%; in the assay on SK-OV-3 ovarian, 97.5%; in the assay with IGROV1 ovarian, 114%; in the assay on OVCAR-3 ovarian, 105%. Further, the growth is 96.9% in the assay on HS 578T breast and 95.6% with NCI/ADR-RES ovarian.

As for `CN(C)CCC1(c2ccccc2)CCN(C)C1=O` (stereo not given), the growth was 95.4% in the assay with SK-MEL-2 melanoma; 110% in the assay with EKVX NSCLC; 103% with SN12C renal; 87.4% in the assay on UO-31 renal; 112% in the assay with TK-10 renal; 102% in the assay on ACHN renal. The growth in the assay with CAKI-1 renal is 103%; in the assay with A498 renal it was 94.1%; in the assay with CCRF-CEM leukemia, 103%; in the assay with MOLT-4 leukemia it was 95.6%; in the assay on SR leukemia it was 112%; in the assay on RPMI-8226 leukemia it was 108%. The growth was 104% with OVCAR-8 ovarian; 107% with OVCAR-5 ovarian; 113% with OVCAR-4 ovarian; 100% with SK-OV-3 ovarian; 109% with IGROV1 ovarian; 99.5% in the assay with OVCAR-3 ovarian. Further, the growth is 108% in the assay on HS 578T breast and 103% with NCI/ADR-RES ovarian.

For `O=C1/C=C/[C@@H](O)[C@@H]2C[C@@H](O)C[C@H]2/C=C/CCC[C@H](CCc2ccc(NC(=S)Nc3ccc4c(c3)C(=O)OC43c4ccc(O)cc4Oc4cc(O)ccc43)cc2)O1`, the growth is -9.15% (active) in the assay on SK-MEL-2 melanoma; 12.7% in the assay with EKVX NSCLC; 10.1% in the assay with SN12C renal; 11% with UO-31 renal; -21.2% (active) in the assay with TK-10 renal; 14.9% in the assay with ACHN renal. The growth in the assay on CAKI-1 renal is 22.2%; in the assay on A498 renal, -29.7% (active); in the assay on CCRF-CEM leukemia it was -2.59% (active); in the assay on MOLT-4 leukemia, -8.92% (active); in the assay on SR leukemia it was 6.14% (active); in the assay with RPMI-8226 leukemia, 12.3%. The growth with OVCAR-8 ovarian is 10.5%; in the assay with OVCAR-5 ovarian it was 17.9%; in the assay with OVCAR-4 ovarian it was 23.4%; in the assay on SK-OV-3 ovarian, 32.1%; in the assay on IGROV1 ovarian, 25.7%; in the assay on OVCAR-3 ovarian it was -0.249% (active). Also, the growth was 39.8% in the assay on HS 578T breast and 10.9% in the assay on NCI/ADR-RES ovarian.

Consider `CCOC(=O)C1=CSC2=NC3=C(CCC/C3=C\c3ccc(Cl)cc3)C(c3ccc(Cl)cc3)N12` (stereo not given), for which the growth is 106% with SK-MEL-2 melanoma; 91.6% with EKVX NSCLC; 95% with SN12C renal; 95.2% in the assay on UO-31 renal; 119% with TK-10 renal; 107% with ACHN renal. For the same molecule, the growth in the assay on CAKI-1 renal is 103%; in the assay on A498 renal, 78.1%; with CCRF-CEM leukemia it was 87.8%; with MOLT-4 leukemia it was 82.2%; in the assay with SR leukemia it was 89.6%; with RPMI-8226 leukemia, 6.15% (active). The growth in the assay on OVCAR-8 ovarian was 93.7%; with OVCAR-5 ovarian, 103%; in the assay with OVCAR-4 ovarian, 94.7%; in the assay on SK-OV-3 ovarian, 94.7%; in the assay on IGROV1 ovarian, 109%; with OVCAR-3 ovarian, 100%. The growth was 91.9% with HS 578T breast and 98.1% with NCI/ADR-RES ovarian.
